Assay results published in the supplement of paper PMC3334620.
The full ranking holds about 33,000 sequences; the median of “E-score (-0.5 to 0.5)” is about -0.035, and the highest 2% start at about 0.35. The list comes from a sample in which the highest values are over-represented; it also holds similar and randomly drawn sequences.

Biological target: T1, Pdr3 (UniProt P33200)
T1 sequence: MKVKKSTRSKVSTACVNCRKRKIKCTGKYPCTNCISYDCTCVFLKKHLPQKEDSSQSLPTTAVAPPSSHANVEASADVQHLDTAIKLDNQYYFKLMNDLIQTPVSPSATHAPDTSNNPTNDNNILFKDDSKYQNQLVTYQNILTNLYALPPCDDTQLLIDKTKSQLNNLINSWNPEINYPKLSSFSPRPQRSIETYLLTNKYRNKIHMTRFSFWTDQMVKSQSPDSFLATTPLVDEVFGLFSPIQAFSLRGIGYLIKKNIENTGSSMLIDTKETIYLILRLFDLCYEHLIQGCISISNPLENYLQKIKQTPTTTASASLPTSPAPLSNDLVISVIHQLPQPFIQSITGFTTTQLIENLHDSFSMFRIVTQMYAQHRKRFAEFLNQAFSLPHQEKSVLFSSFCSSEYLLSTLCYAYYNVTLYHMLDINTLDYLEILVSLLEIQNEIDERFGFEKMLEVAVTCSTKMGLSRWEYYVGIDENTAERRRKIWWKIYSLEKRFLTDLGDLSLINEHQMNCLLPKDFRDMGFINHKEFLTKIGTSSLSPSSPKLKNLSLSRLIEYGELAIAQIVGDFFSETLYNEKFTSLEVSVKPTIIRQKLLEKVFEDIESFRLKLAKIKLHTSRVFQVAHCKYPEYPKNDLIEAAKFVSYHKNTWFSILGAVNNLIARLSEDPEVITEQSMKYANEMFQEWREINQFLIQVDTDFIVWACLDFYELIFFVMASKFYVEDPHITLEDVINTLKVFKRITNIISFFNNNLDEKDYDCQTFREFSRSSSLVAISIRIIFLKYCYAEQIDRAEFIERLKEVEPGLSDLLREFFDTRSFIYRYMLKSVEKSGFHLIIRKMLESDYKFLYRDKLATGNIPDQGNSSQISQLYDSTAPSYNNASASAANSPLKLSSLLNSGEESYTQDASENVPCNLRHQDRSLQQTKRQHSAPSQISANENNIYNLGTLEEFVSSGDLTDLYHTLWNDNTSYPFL
Experiment: PBM E-score (8-mer binding enrichment) (E-score (-0.5 to 0.5)); higher = stronger / more preferred TF binding
Settings: protein concentration: 200 nM; construct: GST-full length
Protocol: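 Universal 'all 10-mer' protein binding microarrays (Agilent AMADID 015681) probed with GST-tagged S. cerevisiae TFs (full-length or DBD) made by in vitro transcription/translation (PURExpress), about 100-200 nM. Bound TF was detected with fluorescent anti-GST. Each ungapped 8-mer (which stands for itself and its reverse complement) is scored by the PBM enrichment score (E-score), a modified Wilcoxon-Mann-Whitney statistic from -0.5 to +0.5, computed with the Universal PBM Analysis Suite. Scale: above 0.35 generally sequence-specific binding.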

Sequence	PBM E-score
ATCTGGGG	-0.109
AGCCCGCG	0.381
GAGCCGGC	0.324
ACAAGCAT	-0.0569
GGTCGGCA	-0.00943
GGGACGAA	0.162
CGATCCCC	0.0699
TAAACGTA	-0.137
CCGGGTTA	0.353
CCCACCGG	0.248
CAAATTGC	0.0819
TAACTGTA	-0.323
AGCGGAAA	0.391
CCGTGTCA	0.24
AGGCTACT	-0.167
CCGGGGCG	0.374
CATTCGGC	0.145
GGGGAATA	0.121
TCGGACCA	0.292
AGTTCCTA	0.0135
CCGTGGAA	0.437
CCCCAACA	-0.274
CGCTTAAC	0.0421
CTTTCTGC	-0.0975
ATAAGCAA	-0.128

Sequence	PBM E-score
CTCCCGGA	0.386
AAGCGATC	0.0113
CCGGGCCC	0.345
CGTTCCGA	0.455
ATGCCAGC	-0.22
ACATTCCA	-0.0365
CCGCCGAA	0.277
AGCCCGCT	-0.183
CCGTTCCG	0.477
ACTCCCCG	0.306
CATTTCCC	0.203
CCGCCAGC	0.105
CTCGCGAG	0.192
ACCCGGCT	0.24
ATTAAGAG	-0.0729
CGCGGCGC	0.398
CGGAACCG	0.482
GTGCGGCA	0.0901
ACGCCCAA	0.00636
GTGAAAGA	-0.0383
AGGAGATA	-0.182
ATGTTTAC	-0.0373
AGCAAGTA	-0.149
CGGGCGGC	0.291
TCGGATAA	0.307

Sequence	PBM E-score
AGAGTATA	-0.259
ATTAGGGG	-0.0731
AGCCCTCA	-0.248
TATCGGGA	0.228
CGGGGATC	0.28
CAGATGCA	-0.278
CGGGGACG	0.124
ATAGCCCG	0.0917
GCAGCAAA	-0.103
CGTGAGGA	-0.063
CTCAAAAA	-0.0515
GGACAACC	0.0553
ATACGAAA	0.182
AATGCCGG	0.308
AGCGGCGA	0.197
GCTTGGTA	-0.168
AGTCCGCC	0.324
GGCTAAGA	-0.0826
CACTCAAC	-0.0691
CCCCGCAG	0.225
TACCCGTA	0.0329
ACGCCGGC	0.385
TCACTGAA	0.0661
ACCGTTCT	-0.0192
AAAGGCAA	-0.0369

Sequence	PBM E-score
AATATTCC	0.362
AATTTAAT	0.128
ATAAGCAG	-0.127
CCACCTTA	-0.0834
CGATCCGA	0.326
ATGTCGGC	-0.0499
GTCCTCTA	-0.222
TCGCGGCA	0.174
AACGGATA	0.417
CCCACCCG	0.387
ACCGGCCG	0.35
AACCCGCG	0.431
AGATTCCC	0.198
AGGAATCA	-0.0475
CATTCCAA	-0.102
CGCGCCCG	0.23
GCGACGGA	0.374
TATCGCGA	0.258
TCCGCCGA	0.376
CGCACAAA	0.0204
GAGCCGCA	0.044
GTAACGGA	0.397
GTTGCGGA	0.236
GGTTCGGA	0.34
TCGGAAAA	0.4

Sequence	PBM E-score
CCGCCGCC	0.244
CCGTCCCC	0.166
CGCAAGAG	0.0334
AACTTAAT	0.115
ACACGGCC	0.14
CAGTCCCG	0.273
ATTCCGGG	0.458
AGATCACC	0.0531
TAGCGGCA	0.107
ACGGGATC	0.275
AGGCCATA	-0.0791
ATCGCCGG	0.373
ACGCTTCG	0.00401
CGCGGGCA	0.397
CCAATAGG	-0.154
CCGGGCAC	0.364
GAACCGGC	0.247
ACCGGCGC	0.228
ACCCGTTG	0.0389
CGGAGCGC	0.266
GCCCAGAC	-0.222
CCGGATTA	0.385
ATGTTCCG	0.48
CACTTAGA	-0.119
GCGGCGGA	0.404

Sequence	PBM E-score
ATCCCGCA	0.21
TTATGGAA	0.0348
AACCGCGT	0.141
ACGGGCCA	0.117
ATCCGCCA	0.185
ATGGAATA	0.205
CTGATGCA	0.0307
CTGCGGAC	0.1
CGGAATAC	0.427
CGGATATA	0.346
AGACAGTC	-0.0923
ATCGCGGG	0.186
CCAGAAGG	-0.0321
CCATTCAG	0.0183
ACACGGAC	0.299
AATCGTCA	-0.112
ACGGAGAC	0.321
CCTCGGCA	0.238
GGATACCA	0.212
CAGCGCAG	-0.00798
TCAAGGAA	-0.0766
CATAACGC	-0.102
ATAACGGA	0.386
CTTCCGTC	0.403
CTATGGCC	-0.124

Sequence	PBM E-score
ACGGCGCC	0.243
ATGCGCGG	0.355
GCCGGAAA	0.42
CACCCCGG	0.236
GGGAAGGA	-0.00585
AACACGGC	0.154
CCTCCGGA	0.416
ATGAAGCA	-0.152
CGGCGGAA	0.456
CTGCAGGC	-0.094
CGGAACCC	0.477
ACGTCTAT	-0.168
CGAGAGCG	0.0432
AGGAAACC	0.00802
GAGCGGAC	0.0792
AATCCCAT	-0.0271
CGGATCCG	0.489
GTCCGCAC	0.215
GCAGTCGC	-0.0644
AAATCCGT	0.246
ACGGAACT	0.48
ACGGTGAA	-0.0181
ACGGAAGT	0.393
